Data as given in PubChem BioAssay (NCATS).
Results filed as inconclusive are left out. A number with no mark means an inactive call. Active and inactive are the calls of the source. Calls come from the whole dose curve; as a rule, active = well fitted inhibition curve with a large enough effect; inconclusive = small, poorly fitted or top-dose-only effect; inactive = flat fitted curve, though single readings scatter.

molecular target: Phospholipid hydroperoxide glutathione peroxidase GPX4 (Homo sapiens) (UniProt P36969); test: Primary qHTS Assay for Inhibitors of Recombinant Selenoprotein Glutathione Peroxidase 4 (GPX4) (AID 1845192); settings: recombinant GPX4, GR-coupled NADPH fluorescence, 15 min; series mostly up to 50 µM; activity change, negative = inhibition: at the top concentration; note: nearly all actives have a fitted effect of over 65% in size
In short: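 GR-coupled readout: 100 nM GR, 1 mM GSH, 0.5 mM NADPH; NADPH fluorescence (ex 340/em 450 nm) read at t=0 and after 15 min RT. GPX4 200 nM, preincubated 30 min with compound; substrate 0.5 mM CHP.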
% is set by controls: 0 for no effect and ±100 for the full control effect.

Phospholipid hydroperoxide glutathione peroxidase GPX4 (Homo sapiens), sequence (P36969 whole entry, looked up): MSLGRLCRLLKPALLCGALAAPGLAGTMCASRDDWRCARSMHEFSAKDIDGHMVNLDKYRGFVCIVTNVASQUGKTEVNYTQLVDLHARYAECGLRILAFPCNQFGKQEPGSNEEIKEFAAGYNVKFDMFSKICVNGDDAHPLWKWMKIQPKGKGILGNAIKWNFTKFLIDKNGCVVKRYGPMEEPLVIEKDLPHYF

Row | Structure (SMILES) | outcome | activity change, negative = inhibition [%]
1 | c1ccc(CN2CCC3(CCCc4ccccc43)CC2)cc1 | inactive | 
2 | c1ccc2nc(C3=NCCN3)ccc2c1 |  | -8.96
3 | CCCc1c(-c2ccc(O)cc2)nn(-c2ccc(O)cc2)c1-c1ccc(O)cc1 |  | -21.8
4 | OC[C@H]1NC[C@@H](O)[C@@H]1O | inactive | 
5 | Cc1cccc(C(=O)NCN2CCN(c3ccccc3C#N)CC2)c1 |  | -1.45
6 | CCN1C(=O)C=CC1=O |  | -13.8
7 | CCc1ccc2c(-c3cccc(Cl)c3)nc(=O)n(CC)c2n1 |  | -20.8
8 | O[Si](CCCN1CCCCC1)(c1ccc(F)cc1)C1CCCCC1 (configuration not stated) | inactive | 
9 | CCn1c(=O)[nH]c2cc(Cl)c(Cl)cc21 |  | -2.39
10 | NC/C=C\C(=O)O |  | -19.2
11 | O=C(O)c1ccccc1Nc1ccccc1 |  | 3.71
12 | Cc1nc(N=Nc2cc(S(=O)(=O)O)c3cc([N+](=O)[O-])cc(S(=O)(=O)O)c3c2)c(COP(=O)(O)O)c(C=O)c1O | inactive | 
13 | Nc1nc2ccc(Cl)cc2c2nc(-c3ccco3)nn12 | inactive | 
14 | Cc1ccc([N+](=O)[O-])cc1S(=O)(=O)N(C)C | inactive | 
15 | CCCCOc1cc(CC2CNC(=O)N2)ccc1OC (configuration not stated) | inactive | 
16 | COC(=O)C(C)(N)Cc1ccc(O)cc1 (configuration not stated) | inactive | 
17 | C#CCn1c(=O)c2c(ncn2C)n(C)c1=O |  | -6.29
18 | NCCCCN |  | -9.36
19 | NCCCNCCCCNCCCN | inactive | 

Row | Structure (SMILES) | outcome | activity change, negative = inhibition [%]
20 | O=C(O)c1cccnc1C(=O)O |  | -0.293
21 | CCCCCC[C@@H]([C@@H](C)O)n1cnc2c(N)ncnc21 |  | -3.12
22 | O=C1NC(=O)c2cc(Nc3ccccc3)c(Nc3ccccc3)cc21 | inactive | 
23 | N=C(N)SCCN | inactive | 
24 | CC(=O)O[C@H]1CC2(C)[C@@H](C[C@@H](O)[C@H]3[C@@]4(C)CC[C@@H](O)[C@@H](C)[C@@H]4CC[C@@]32C)C1=C(CCC=C(C)C)C(=O)O (some centres not stated) | inactive | 
25 | N=C(N)c1ccccc1 |  | -3.54
26 | N[C@H](C(=O)O)[C@H](Cc1ccccc1)C(=O)O | inactive | 
27 | CCCCCCCCCCCCCCSCC(=O)O |  | 0.869
28 | O=C1OC(=O)C2C3CCC(O3)C12 (configuration not stated) | inactive | 
29 | COc1ccc(-c2ccc(N)[n+](CCCC(=O)O)n2)cc1 |  | -6.55
30 | CN(C)C(=O)/N=N/C(=O)N(C)C | inactive | 
31 | COc1ccc(CCn2nnnc2C2(c3ccc(C)cc3)CC2)cc1 |  | -17.8
32 | COc1ccc(NC(=O)c2ccc(-c3ccc(-c4noc(C)n4)cc3C)cc2)cc1N1CCN(C)CC1 | inactive | 
33 | COc1ccc(CCN(C)CCc2ccc(OC)c(OC)c2)cc1OC |  | 4.69
34 | CC1=C(C(=O)O)N2C(=O)[C@@H](NC(=O)C(N)C3=CCC=CC3)[C@H]2SC1 (some centres not stated) |  | 1.05
35 | [N-]=[N+]=Nc1ccc(C(=O)CSC[C@H](NC(=O)CC[C@H](N)C(=O)O)C(=O)NCC(=O)O)cc1 |  | -12
36 | CCCN(CCc1ccccc1)C1CCc2c(O)cccc2C1 (configuration not stated) |  | 0.319
37 | OC[C@H]1O[C@H](n2cnc3c(N[C@H]4CCC[C@@H]4O)ncnc32)[C@H](O)[C@@H]1O |  | -10.7
